The record followed here is PubChem BioAssay AID686971 (National Center for Advancing Translational Sciences (NCATS), 2013).

Structures are written as SMILES. Hit rate of the full screen: of about 360,000 compounds, about 7,500 (2.1%) were called active. Not shown: some 8% with an inconclusive outcome. Calls follow the shape of the dose curve; as a rule, active = well fitted cell-killing curve with a large enough effect; inconclusive = small, poorly fitted or top-dose-only effect, or effect the other way, or another doubt; inactive = no such curve, though single readings can be large or run the other way. The entries come from a sample that favours actives as a whole. A call without a number means that no potency is given here.
Potency is read from the fitted curve at half-maximal effect.

A short description of the experiment: qHTS for induction of synthetic lethality in tumor cells producing 2HG: qHTS for the HT-1080-IDH1KD cell line. The conditions noted are these: HT-1080 IDH1 knockdown viability, ATP luminescence, 48 h; series mostly up to 46.1 µM. An excerpt:
Unbiased genomic sequencing for 22 glioma genomes found recurrent mutation of IDH1 on chromosome 2q33, a gene encoding the cytosolic isoform of IIDH1 associated with the tri-carboxylic acid cycle (TCA) that catalyzes the oxidative decarboxylation of isocitrate, yielding alpha-ketoglutarate and CO2 via NADP+ to NADPH conversion. Subsequent studies confirmed the recurrent IDH mutations in up to 70% of secondary gliomas and in 10% of AML cases. In addition, the somatic mutation of cancer-associated IDH1 is a point mutation resulting in various amino-acid substituents at Arginine132 (IDH1 R132), a key residue found in the enzyme's active site that when mutated, results in the loss-of-function in metabolizing isocitrate but confers a gain-of-function to produce the oncometabolite 2-hydroxyglutarate (2HG). This in effect defines IDH1 as an oncogene and provides an extraordinary opportunity to discover chemical probes against mutant IDH1 that may translate into much needed new therapies for glioma and AML patients.
This assay aims to perform a synthetic-lethal screen for chemical probes specific for 2HG-producing tumor cells using matched paired cell lines (1) HT-1080-NT fibrosarcoma cell line that overproduces 2HG and (2) HT-1080-IDH1KD cell line which has IDH1 expression knocked-down. Desirable compounds are toxic to the NT fibrosarcoma cell line but not to the IDH1KD cell line. The data in this AID corresponds to the results of the qHTS against the HT-1080 IDH1KD cell line.
[1] Dang L, Jin S, Su SM. IDH mutations in glioma and acute myeloid leukemia. Trends of Mol Med. 2010; 16(9): 387-97.
[2] Dang L et al. Cancer-associated IDH1 mutations produce 2-hydroxyglutarate. Nature. 2010; 465(7300):966.
Molecular Libraries Probe Production Centers Network [MLPCN]
NIH Chemical Genomics Center [NCGC]
Assay Submitter (PI): Lenny Dang Ph.D., Agios Pharmaceuticals
Suspensions of trypsinized HT-1080-IDH1KD cells were dispensed into white, tissue culture-treated, solid 1536-well plates at 5uL/well (750 cells/well final concentration) in RPMI medium supplemented with 5% FBS. Plates were incubated at 37 degrees C for 2 hours, after which 23 nL of compounds or DMSO were delivered to each well using a pin tool. Plates were then incubated at 37 degrees C for an additional 48 hours. CellTiter-Glo viability reagent (Promega) was dispensed into wells (2.5uL/well) and incubated at room temperature for 10 minutes. The plates were measured on a PerkinElmer ViewLux plate reader for luminescent signal (clear filter, 1 sec exp.). DMSO-treated control wells and media-only (no cells) control wells were used to normalize %Activity of identified toxic compounds; DMSO-treated wells corresponded to 0%Activity (100% viability), while media-only controls were used to normalize 100%Activity (0% viability). To minimize variability between cell lines, both HT-1080-NT and HT-1080-IDH1KD lines were dispensed and treated with identical compound series in single batches.
Concentration-response curves were fitted to the signals arising from the resulting luminescence. The concentration-effect curves were then classified based on curve quality (r2), response magnitude and degree of measured activity, and compounds were subsequently categorized based on their curve class.
Background: qHTS replaces the single test concentration by a dilution series.
`Nc1c(-c2ccccc2)nnn1Cc1ccccc1`: the Potency entry was “inactive”.

Consider `O=C(Nc1ccc(N2CCOCC2)cc1)c1cccc2c(-c3ccc(F)c(F)c3)coc12`, for which the Potency result is “inactive”.

For `COC(=O)C1=CN(Cc2ccc(OC)c(OC)c2)C=C(C(=O)OC)C1c1cccs1`, the Potency result is “inactive”.

On to `CC1(C(=O)NCc2ccc3c(c2)OCO3)CCN1C(=O)Cc1cccs1` (stereo unspecified), for which the Potency entry is “inactive”.

For `CNN/C(N=Cc1ccc([N+](=O)[O-])s1)=N\S(=O)(=O)c1cc(C)c(Cl)cc1SCc1ccccc1`, the Potency entry is “inactive”.

With `COc1ccc(-c2csc(Nc3ccc(O)cc3)n2)cc1`, the Potency is 6.51 µM (active).

In the case of `CCOC(=O)N1C(=O)C[C@](Sc2ccc(C)cc2)(C(=O)OC)[C@H]1c1ccccc1`, the Potency result was “inactive”.

In the case of `CCN1CCN(c2cc3nc(C)n(Cc4ccccc4)c(=O)c3cc2NC(=O)c2ccccc2F)CC1`, the Potency is 20.6 µM (active).

With `CCNC(=S)Nc1ccc(OC(F)(F)F)cc1`, the Potency result was “inactive”.

Take `COc1ccc(-c2cc(NC=O)c3ncc(-c4ccccc4)n3c2)cc1OC`: the Potency was 16.4 µM (active).

As to `C[N+](C)(C)CCNC(=O)c1c[nH]c2ccccc12`, the Potency entry was “inactive”.

`COCCNC(=O)C1C(=O)Nc2ccccc2C(=O)N1c1ccc2c(c1)OCCO2` (stereo unspecified): the Potency entry is “inactive”.

Regarding `CCc1noc(C)c1C(=O)OCC(=O)c1ccc(NC(=O)CC(C)C)cc1`, the Potency entry was “inactive”.

As to `O=C(Nc1ccc(Cl)cc1)N1CCc2[nH]c3ccccc3c2C1`, the Potency entry is “inactive”.

As to `CC1(C(=O)NS(=O)(=O)c2ccccc2)CCN1C(=O)C1CCCCC1` (stereo unspecified), the Potency entry was “inactive”.

With `COc1ccc(/C=C(\NC(=O)c2ccc(OC)c(OC)c2)C(=O)NCCc2c[nH]c3ccccc23)cc1`, the Potency entry was “inactive”.

Regarding `O=C(N=C1SC2CS(=O)(=O)CC2N1Cc1ccccc1)c1ccccc1` (stereo unspecified), the Potency result was “inactive”.

Turning to `Cc1ccc(OCC(=O)Nn2cnc3ccccc32)cc1`, the Potency entry is “inactive”.

Turning to `O=C(NC1CCN(Cc2ccccc2)CC1)c1cc(Br)c(Br)[nH]1`, the Potency entry was “inactive”.

For the compound `C=CCn1c2c(c3ccccc31)CCC2`, the Potency result was “inactive”.

Regarding `Oc1ccc(Br)cc1/C=N/Nc1ccccn1`, the Potency is 6.51 µM (active).

`Cc1ccc2[nH]c(C(=O)O)c(NC(=O)c3ccccc3[N+](=O)[O-])c2c1`: the Potency result is “inactive”.

Turning to `COc1ccccc1CCNC(=O)C(=O)NCCC1CCCCN1S(=O)(=O)c1cccs1` (stereo unspecified), the Potency result is “inactive”.

With `O=C(O)c1ccc(NC(=O)c2cn(-c3ccccc3)nc2-c2ccc(Cl)cc2)cc1`, the Potency was 20.6 µM (active).

For `CC(C)(C(=O)NO)c1ccccc1`, the Potency entry is “inactive”.

In the case of `CN(Cc1ccc(C(F)(F)F)cc1)C(=O)[C@H]1O[C@@H](n2cnc3c(N)ncnc32)[C@H](O)[C@@H]1O`, the Potency entry is “inactive”.
